High-throughput results deposited in PubChem BioAssay by The Scripps Research Institute Molecular Screening Center.
Hits are enriched below; roughly 5.7% of the tested compounds scored in any of these assays.
DAX1 inh-1: DAX1 (NR0B1) inhibition, primary screen | HEK293T StAR-luciferase reporter, SF-1/DAX-1 repression relief | inhibition, % at 6.8 µM | hit rate 1.1% among 370,000 | AID 652010;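 active means inhibition above the mean over all tested compounds plus 3 SD, cut at about 3.6% in these data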;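 further: 0% = DAX-1 cells with DMSO and 100% = cells lacking DAX-1 with DMSO; higher inhibition means more luminescence from relief of DAX-1 repression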
hcDAF-12 act: H. contortus DAF-12 activation, primary screen | HEK293 hcDAF-12 lit1-tk-luc reporter, luminescence; 0% DMSO, 100% Δ7-dafachronic acid | activation, % at 6.8 µM | hit rate 1.4% among 370,000 | AID 652067;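 active means activation above the mean of all tested compounds plus 3 SD, cut at about 5.5% in these data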;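 further: 100% = response to 3 µM Δ7-dafachronic acid high control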
DAX1 inh-2: NR0B1 (DAX1) inhibition; P51843; HEK293 Gal4-DAX1 luciferase reporter, luminescence; inhibition, % at 6.75 µM; hit rate 0.99% among 340,000; AID 504766;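 active means inhibition above the mean over all tested compounds plus 3 SD, cut at about 4.2% in these data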;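 further: 0% = DAX1-transfected cells with DMSO and 100% = empty-vector control cells with DMSO; inhibition shows as a rise in luminescence from relieved DAX1 repression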
hgDAF12 agonist: activates the H. glycines DAF-12 receptor ligand-binding domain; hit rate 1.8% among 370,000; HEK293 GAL4-hgDAF12 UAS-luciferase reporter, agonist luminescence; normalized to butyrate control; activation, % at 6.8 µM;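 active means activation above a cutoff set at the mean of all screened compounds plus 3 SD, cut at about 10% in these data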;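 further: 0% = DMSO wells and 100% = sodium butyrate wells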
ssDAF12 agonist: activators of S. stercoralis DAF-12 nuclear receptor. hit rate 1% among 370,000. HEK293 ssDAF-12/GRIP1 lit1-tk-luc reporter, luminescence; % of 3 µM dafachronic acid response. activation, % at 6.8 µM. AID 652126;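 active means activation above the mean over all tested compounds plus 3 SD, cut at about 0.9% in these data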;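 further: 0% = DMSO-only wells and 100% = 3 µM delta7-dafachronic acid wells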
AHR activator: human AHR activation | hit rate 2.5% among 320,000 | activation, % at 5 µM | P35869 | AHR-responsive luciferase reporter cells, luminescence; in the data active means activation above about 47%;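 further: 0% = vehicle wells and 100% = reference agonist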
Target sequence (P35869 whole entry, looked up): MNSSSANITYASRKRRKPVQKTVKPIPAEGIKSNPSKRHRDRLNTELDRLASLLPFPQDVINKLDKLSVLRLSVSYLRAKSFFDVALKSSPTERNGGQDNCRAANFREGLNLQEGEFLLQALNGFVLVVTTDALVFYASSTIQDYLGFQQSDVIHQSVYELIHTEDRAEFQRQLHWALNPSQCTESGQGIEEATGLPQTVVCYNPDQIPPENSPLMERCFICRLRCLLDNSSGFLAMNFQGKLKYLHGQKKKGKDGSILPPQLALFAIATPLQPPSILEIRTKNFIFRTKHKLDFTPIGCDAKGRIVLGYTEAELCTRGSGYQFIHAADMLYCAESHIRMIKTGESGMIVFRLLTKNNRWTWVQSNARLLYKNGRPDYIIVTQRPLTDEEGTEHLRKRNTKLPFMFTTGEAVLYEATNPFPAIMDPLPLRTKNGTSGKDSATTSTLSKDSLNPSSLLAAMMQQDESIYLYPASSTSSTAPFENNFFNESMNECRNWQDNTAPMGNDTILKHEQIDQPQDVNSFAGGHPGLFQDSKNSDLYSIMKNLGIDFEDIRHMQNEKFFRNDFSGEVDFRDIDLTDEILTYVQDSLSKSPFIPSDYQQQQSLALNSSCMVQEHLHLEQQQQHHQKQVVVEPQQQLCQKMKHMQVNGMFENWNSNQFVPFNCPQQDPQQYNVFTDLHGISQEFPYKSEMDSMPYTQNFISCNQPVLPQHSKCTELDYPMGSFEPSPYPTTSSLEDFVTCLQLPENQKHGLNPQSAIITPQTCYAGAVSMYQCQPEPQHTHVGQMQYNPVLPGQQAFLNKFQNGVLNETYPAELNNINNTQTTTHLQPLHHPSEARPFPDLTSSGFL
AHR act cf: human AHR activation, confirmation | hit rate 87% among 2,300 | AID 2845 | human cells, AHR-responsive luciferase reporter, luminescence | shares compounds with AHR activator | activation, % at 9 µM; in the data active means activation above about 49%;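 further: HepG2 hepatoma cells carrying a DRE-driven firefly luciferase reporter; 0% = vehicle wells and 100% = reference agonist wells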
PXR counter: activates human PXR in AHR activator counter-screen; shares compounds with AHR activator; cell-based PXR reporter, luciferase luminescence; activation, % at 11.6 µM; hit rate 88% among 2,300; AID 434939; in the data active means activation above about 11%;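 further: human hepatoma DPX-2 cells expressing full-length human PXR; 0% = DMSO and 100% = reference agonist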
The depositor's hits bear a star; . = no result given.

SMILES	DAX1 inh-1	hcDAF-12 act	DAX1 inh-2	hgDAF12 agonist	ssDAF12 agonist	AHR activator	AHR act cf	PXR counter
COc1ccc(C(=O)Nc2ccccc2-c2nnn(CC(=O)NCc3ccco3)n2)cc1	-1	-1	0	1	-1	103*	-1	26*
Cc1ccc(/C=N\Nc2nc3ccc(Cl)cc3[nH]2)o1	1	3	1	8	-1	165*	117*	22*
CCN1CCN(C(=O)c2[nH]c3ccc(OC)cc3c2C)CC1	0	-1	0	3	-2	0	.	.
Fc1ccc(NCc2cn3ccccc3n2)cc1	2	2	0	9	-1	-1	.	.
Cc1onc(-c2c(F)cccc2Cl)c1C(=O)OCC(=O)Nc1c(C)n(C)n(-c2ccccc2)c1=O	-1	-1	-1	-2	-1	-2	.	.
Clc1cccc(-c2nc3ccc(Br)cn3c2Cc2ccsc2)c1	3	4	.	8	-1	.	.	.
CCN(CC)CCNc1ccc2nnc(CCNS(=O)(=O)c3ccc(C)cc3)n2n1	0	-3	0	0	-1	-1	.	.
C=CCc1c(C)nc(SC)nc1Nc1ccccc1	-1	-3	-1	1	-1	104*	58*	105*
COc1ccc(C2SCC(=O)N2c2nnc(C34CC5CC(CC(C5)C3)C4)s2)cc1 (centres undefined)	0	-3	-1	0	-1	-1	.	.
COc1ccc(C2C(C(=O)c3cccs3)=C(O)C(=O)N2c2nncs2)cc1 (centres undefined)	0	2	3	0	-1	20	.	.
CC(=O)c1ccc(NCCC(=O)c2ccccc2)cc1	0	0	1	0	-2	0	.	.
CCc1ccc(NC(=O)COc2ccc3c(c2)OCO3)cc1	2	4	0	4	-1	4	.	.
O=c1cc(-c2ccccc2)[nH]c2cc(Cl)ccc12	-2	3	-2	2	0	96*	64*	23*
C[C@@H]1CN([C@@H](C)CO)C(=O)Cc2cc(NC(=O)Nc3cccc4ccccc34)ccc2O[C@@H]1CN(C)Cc1ccc(C(F)(F)F)cc1	0	-1	0	3	-1	6	.	.
COc1ccc2sc(-c3ccccc3OC)c(C#CC(C)(C)O)c2c1	0	2	1	1	-1	26	.	.
COc1ccc(N2CCN(CCCn3cnc4c(SC)ncnc43)CC2)cc1	0	-2	0	0	-1	.	.	.
Nc1c(Cl)cc(C2=NCCn3c2c2ccccc2[n+]3[O-])cc1Cl	0	3	1	0	-1	85*	101*	20*
Cc1cc2nn(-c3cccc4ccccc34)nc2cc1N	0	2	0	3	0	82*	110*	21*
O=C(O)CSc1ccc2ccccc2n1	1	0	1	0	-1	11	.	.
Cc1[nH]c2ccccc2c1SCc1ccccc1	0	1	0	1	-1	128*	103*	38*
O=c1cc(CSc2nnc3ccccn23)c2c(ccc3ccccc32)o1	0	0	2	-3	-1	84*	65*	29*
Cc1ccnc(Nc2nc(-c3ccc(F)cc3)cs2)c1	1	6.4*	0	12*	-1	165*	132*	15*
Cc1cccc(CCNC(=O)CCCOc2cc(=O)n(C)c3ccccc23)c1	0	-2	2	-3	-1	5	.	.
CCc1c(C)sc(NC(=O)c2cccs2)c1C#N	1	0	1	8	0	90*	90*	39*
S=c1nc2ccccc2c2nc(-c3ccccc3Cl)[nH]n12	0	2	0	1	-1	134*	129*	28*
SMILES	DAX1 inh-1	hcDAF-12 act	DAX1 inh-2	hgDAF12 agonist	ssDAF12 agonist	AHR activator	AHR act cf	PXR counter
Nc1c(N)c2ccccc2oc1=O	0	0	0	1	0	9	.	.
CCOC(=O)Cn1c2ccccc2c2nc3ccccc3nc21	1	3	0	2	0	16	.	.
CCOC(=O)N1CCC(Nc2nc3ccccc3n3cnnc23)CC1	2	-1	0	-1	-2	0	.	.
COCCNC(=O)c1cnn2c(C(F)F)cc(-c3ccc(C)cc3)nc12	-1	-1	0	-1	-1	3	.	.
O=C(NNC(=O)c1cccs1)c1ccc(F)cc1	1	1	0	1	0	-1	.	.
COc1cccc(C(C(=O)NC2CCCC2)N(C(=O)c2csnn2)C2CC2)c1 (centres undefined)	0	0	-2	0	-1	2	.	.
N#Cc1ccc(C(=O)Nc2nnc(-c3ccco3)o2)cc1	0	0	0	7	-2	1	.	.
CCn1ncc(Br)c1C(=O)Nc1ccc(Cl)cn1	0	-1	-1	2	-1	105*	115*	45*
Cc1cnc(CNC(=O)C2CCC(=O)N(Cc3ccc(Cl)cc3)C2)[nH]1 (centres undefined)	-1	0	0	1	-1	3	.	.
C/C(Cn1cnc([N+](=O)[O-])n1)=N\NC(=O)c1ccncc1	1	-1	2	0	-1	17	.	.
O=C1NC(c2ccc(Cl)cc2)Nc2ccccc21 (centres undefined)	0	0	-1	0	-1	80*	115*	25*
O=C(Cn1c(NCCCO)nc2ccccc21)c1ccc(Cl)cc1Cl	0	4	1	-1	-1	120*	122*	20*
Cc1cnc(NC(=O)c2ccc(-c3nc4ccccc4s3)o2)s1	1	4	0	2	-1	89*	114*	14*
Cc1cc(C)c(C#N)c(SCC(=O)c2ccccc2)n1	-1	-1	-1	-4	-1	148*	153*	29*
COc1cccc(NC(=O)Nc2cc(NC(=O)Nc3cccc(OC)c3)c(C)nc2C)c1	0	0	1	2	-1	91*	50*	15*
COc1ccc(/C=N/NC(=O)c2ccc(NC(C)=O)cc2)cc1COc1ccc(F)cc1F	0	-5	1	-8	-2	18	.	.
O=C(CCNc1ccc(F)c(Cl)c1)c1ccco1	0	0	1	3	-2	-1	.	.
O=C(CSc1nc2cc(Cl)ccc2s1)NCc1ccc2c(c1)OCO2	0	5	1	6	-1	108*	82*	34*
COc1cccc(/C=C/c2ccc3cccc(O)c3n2)c1OC	1	5	2	10	0	81*	65*	13*
COc1cc(-c2cc(-c3ccc(N)cc3)[nH]c(=O)c2C#N)cc(OC)c1OC	0	0	0	-2	-2	101*	84*	17*
CC(=O)Nc1cccc(OCC(=O)Nc2ccc(F)cc2)c1	0	-1	-1	3	-1	85*	76*	.
